HTT aggregate = reduces HttQ103-GFP aggregates in PC12 cells | Potency, µM (titrated, usually from 46.1 µM), for inactives: at the highest dose activity change, negative = inhibition, most hits filed as inhibitors | hit rate 1.1% among 220,000 | PC12 HttQ103-GFP aggregates, Acumen cytometry, 40 h; also: % is scaled to controls: 0 for no effect and ±100 for the full control effect; nearly all actives have a fitted effect of over 60% in size
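Inducible Q103 Huntingtin exon 1–GFP PC12 line, 1500 cells/well in phenol red free DMEM with 5% equine and 5% calf serum. Tebufenozide 100 nM induced expression; compounds titrated; aggregates quantified by cytometry.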
HTT ATP protect = protects HTT-Q103 PC12 cells, measured by ATP | PC12 HTT-Q103 induced, cytoprotection, ATP luminescence, 40 h | Potency, µM (doses to about 56.4 µM), for the others: cytoprotection (ATP increase), actives largely listed as activators | hit rate 0.14% among 230,000 | AID 1471; also: % of control where 0% means no effect; nearly all actives have a fitted effect of over 45% in size
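Stable PC12 Q103-GFP cells in serum-supplemented, phenol red-free DMEM; induction by tebufenozide at 100 nM final; compound dose series; cell viability quantified luminescently from ATP.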
Epigenetic derep = epigenetic control regulation, reporter derepression | murine LDR cells, GFP reporter derepression, 30 h | Potency, µM (titrated, usually from 53.9 µM), for the others: top-dose GFP activation, usual class: activators | hit rate 0.2% among 280,000; also: % of control where 0% means no effect; nearly all actives have a fitted effect of over 60% in size
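GFP-positive cell count by laser-scanning cytometry (objects 20–120 um) after 30 h, 37 C compound exposure of murine LDR cells; reporter is CMV-GFP integrated at a silenced locus, inducible by HDAC or DNMT inhibitors.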
PINK1 expr mod = modulators of PINK1 expression. hit rate 0.2% among 410,000. Potency, µM (top dose mostly 76.6 µM), for the others: at the highest dose activation (PINK1 increase), hits mostly activators. AID 624263. PINK1 immunofluorescence, high-content cytometry, 24 h; active = well fitted activation curve with a large enough effect; inconclusive = small, poorly fitted or top-dose-only effect; cell line not stated here; also: % of control where 0% means no effect; nearly all actives have a fitted effect of over 65% in size
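Cells are seeded, rested 12 hours, then given compound at five concentrations or DMSO for 24 hours. After fixation, blocking and antibody staining, PINK1 amount and mitochondrial localization are scored; CCCP serves as control.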
Starred values were filed as active, the others as inactive; ? = inconclusive; . = no result given; [ ] = another dose, or the depositor's remark. Shown is part of a subset that was picked to be rich in hits. Unless noted, calls follow the shape of the dose curve; as a rule, active = well fitted curve in the direction sought with a large enough effect; inconclusive = small, poorly fitted or top-dose-only effect, or another doubt; inactive = no such curve, though single readings can be large; an effect the other way counts as inactive or inconclusive. Potency is read from the fitted curve at half-maximal effect.

SMILES | HTT aggregate | HTT ATP protect | Epigenetic derep | PINK1 expr mod
O=c1c2c3nc4ccccc4nc3n(/N=C/c3cccs3)c2ncn1-c1ccccc1 | 1.8µM* | -8%[0.074 µM] | 1% | .
N#C/C(=C/c1ccc(N2CCOCC2)o1)c1ccc(Cl)cc1 | ? | ? | 3.2µM* | 13µM*
O=S(=O)(NC1CC1)c1ccc(S(=O)(=O)N2CCCC(c3nc(-c4cccnc4)no3)C2)cc1 (centres undefined) | 11µM* | -6%[10 µM] | 5% | 6%
CC(O)CN(C)CC/C=C1/c2ccccc2CSc2ccccc21 (centres undefined) | 8.9µM* | 6%[10 µM] | 1% | 0%
COc1cc(OC)cc(-c2c(C#Cc3ccsc3)c3cc(-c4ccc(OC)c(F)c4)ccc3n2C)c1 | . | . | . | 0%
CCOC(=O)c1ccc(NC(=O)N2CCN(c3ccccn3)CC2)cc1 | 0.56µM* | 2% | -1% | 1%
COc1ccc(C(=O)N/N=C/c2cccc3cccnc23)cc1 | ? | -89% | 4% | -1%
O=C(NCc1ccc(F)cc1)c1cccnc1C(=O)O | . | . | . | 2%
O=C(c1cc(-c2ccc(F)cc2)on1)N1CCCC1 | ? | -33% | 16µM* | 4%
COc1ccc2cc3c(N)nn(C(=O)Cc4c[nH]c5ccccc45)c3nc2c1 | 3.2µM* | 3%[10 µM] | 0% | -1%
COc1ccc(NC(=O)c2sc3nc(-c4cccnc4)ccc3c2N)cc1 | -1%[9.22 µM] | 12%[10 µM] | ? | 45µM*
COc1cccc(/C=N/Nc2nc3ccccc3n3cnnc23)c1 | -12% | -8%[1.9 µM] | 1% | ?
Nc1c(-c2ccccc2)cnn1-c1ccccc1 | . | . | . | 0%
CC1(C)CC(=O)C(C=Nc2cccc(/N=C/C3=C(O)CC(C)(C)CC3=O)n2)=C(O)C1 | 0% | 4% | 2% | .
CC(C)C(c1nnnn1C1CCCC1)N(C)C1CCCCC1 (centres undefined) | -8% | 31% | -1% | 1%
CCOC(=O)C1CCCN(C(=O)Nc2ccccc2)C1 (centres undefined) | 0.63µM* | . | 0% | 4%[38.3 µM]
CCC1CCCCN1C(=O)CSc1nc2ccsc2c(=O)n1Cc1ccccc1 (centres undefined) | 16µM* | -33% | -1% | 1%
COc1ccc(C(=O)/C=C2\Sc3ccccc3N2C)cc1 | -14%[9.22 µM] | -31%[10 µM] | -3% | 2%
Cc1cc(Nc2cccc(F)c2)nc(-c2ccccc2O)n1 | 25µM* | -21% | -1% | .
O=C1S/C(=C/c2ccc(N3CCOCC3)o2)C(=O)N1Cc1ccc(F)cc1 | 13% | -40% | 14µM* | 24%
O=C(O)CSc1cccc2cccnc12 | 27% | -10% | 18µM* | 2%
COC(=O)c1ccccc1NC(=O)c1nc(S(=O)(=O)Cc2ccccc2F)ncc1Cl | . | . | 5% | 0%
O=c1c(O)c(-c2ccccc2)oc2ccccc12 | . | . | 12% | 2%
NC(=O)CC(NC(=O)c1ccc(Br)cc1)c1ccc(NCc2ccc(F)cc2)c([N+](=O)[O-])c1 (centres undefined) | 21%[9.22 µM] | -1%[10 µM] | 0% | 23%
CC(=O)N(Cc1c(C)nn(-c2ccccc2)c1Cl)c1ccc(Cl)cc1 | 13% | 6% | -1% | 2%
CCCCCCCOC(=O)C[N+](C)(C)CCOC1CC2CCC1(C)C2(C)C (centres undefined) | ? | -6%[10 µM] | 1% | -4%
Oc1ccc(NCc2ccccc2OCc2ccc(Cl)cc2)cc1 | . | . | 1% | 5%
O=S(=O)(Nc1cc(Sc2ncn[nH]2)c(O)c2ccccc12)c1ccccc1 | 4.5µM* | -209% | 12% | -1%
Nc1c(C(=O)c2ccc(Cl)cc2)sc2nsc(SCCN3CCOCC3)c12 | -1%[9.22 µM] | 2%[10 µM] | 20µM* | 22%
